Source: PubChem BioAssay
DT40 TDP1 no CPT: qHTS for Inhibitors of human tyrosyl-DNA phosphodiesterase 1 (TDP1): qHTS in cells in absence of CPT. AID 686978, 2013. DT40 Tdp1-/- hTDP1 cells, no CPT, ATP luminescence, 48 h. Potency, µM (doses to about 46.2 µM), without a hit: top-dose activity change, negative = growth inhibition, usual class: inhibitors. 15% of 420,000 active; further: nearly all actives have a fitted effect of over 55% in size
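Compound effects on proliferation are scored in DT40 Tdp1-/-;hTDP1 cells in the absence of CPT. ATP levels (CellTiter-Glo luminescence) are recorded after a ≥48 hr, 37 °C incubation.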
Gal4-VP16 FLuc: inhibits Gal4-VP16 luciferase reporter, ROR gamma counter-screen; Drosophila S2 Gal4-VP16 UAS-luciferase, luminescence, 20 h; 3.5% of 310,000 active; Potency, µM (highest dose often 53.6 µM), inactives show at the top dose activity, negative = inhibition, hits mostly inhibitors;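 further: Gal4-VP16 expression switched on by copper sulfate through the metallothionein promoter; nearly all actives have a fitted effect of over 50% in size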
DT40 TDP1 CPT: growth inhibition of DT40 Tdp1-/-;hTDP1 cells with camptothecin (screen for TDP1 inhibitors); Potency, µM (doses to about 46.2 µM), for the others: at the top dose activity change, negative = growth inhibition, usual class: inhibitors; chicken DT40 Tdp1-/-;hTDP1 cells + 20 nM CPT, ATP luminescence, 48 h; 12% of 420,000 active; further: nearly all actives have a fitted effect of over 55% in size
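Chicken DT40 Tdp1-/- cells complemented with human TDP1, 400 cells/well, exposed to compounds plus 20 nM camptothecin for at least 48 h at 37 C; viability read as ATP content by CellTiter-Glo luminescence.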
TDP1 block: blocks human tyrosyl-DNA phosphodiesterase 1; Q9NUW8; recombinant TDP1, AlphaScreen DNA substrate cleavage; Potency, µM (titrated, usually from 130 µM), inactives show at the top dose activity change, negative = inhibition, hits mostly inhibitors; 0.28% of 350,000 active; AID 485290; further: nearly all actives have a fitted effect of over 40% in size
Target sequence (Q9NUW8 whole entry, looked up): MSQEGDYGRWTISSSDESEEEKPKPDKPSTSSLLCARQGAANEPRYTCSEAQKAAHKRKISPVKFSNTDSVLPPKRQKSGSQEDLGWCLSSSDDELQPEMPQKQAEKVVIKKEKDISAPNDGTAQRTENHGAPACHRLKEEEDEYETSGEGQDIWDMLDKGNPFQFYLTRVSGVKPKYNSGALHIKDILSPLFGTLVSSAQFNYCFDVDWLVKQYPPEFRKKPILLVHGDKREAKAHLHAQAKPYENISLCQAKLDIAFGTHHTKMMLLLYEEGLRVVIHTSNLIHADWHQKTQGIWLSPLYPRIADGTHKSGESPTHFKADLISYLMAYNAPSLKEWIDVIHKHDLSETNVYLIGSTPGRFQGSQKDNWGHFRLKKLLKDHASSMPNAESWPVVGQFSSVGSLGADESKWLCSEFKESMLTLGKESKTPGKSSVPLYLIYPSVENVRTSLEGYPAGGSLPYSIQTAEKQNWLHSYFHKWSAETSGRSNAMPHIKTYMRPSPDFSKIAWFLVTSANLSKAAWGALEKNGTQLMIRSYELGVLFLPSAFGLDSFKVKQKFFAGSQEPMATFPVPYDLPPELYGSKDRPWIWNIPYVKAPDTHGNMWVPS
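Recombinant E. coli-expressed Tdp1 (1 nM) preincubated with compound 15 min at RT, then 5'-biotin/3'-phosphotyrosine-FITC DNA substrate (15 nM) added for 5 min. AlphaScreen beads (10 ug/ml) added, 10 min RT; tyrosine-FITC cleavage read as signal loss.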
RORg inh: ROR gamma (mouse) transcription inhibition; P51450; Drosophila S2 Gal4-RORgamma UAS-luciferase reporter, 20 h; Potency, µM (titrated, usually from 53.6 µM), for the others: at the top dose activity change, negative = inhibition, actives largely listed as inhibitors; 5.4% of 310,000 active; AID 2551; further: nearly all actives have a fitted effect of over 60% in size
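Stably transfected Drosophila Schneider cells are the test system, with ROR gamma fused to Gal4 and luciferase under UAS control; luminescence is read after 20 hr of 700 uM copper sulfate induction at ambient temperature.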
Active calls of the source: *; ? = inconclusive; . = not tested or not shown; ! = a repeat was not active; [ ] = another dose, or the depositor's remark. Only some compounds are listed: those with a hit (about 19% of all), similar ones and a draw of the others. The call rests on the fitted dose curve; in most records, active means well fitted curve in the direction sought with a large enough effect; inconclusive means small, poorly fitted or top-dose-only effect, or another doubt; inactive means no such curve, though single readings can be large; an effect the other way counts as inactive or inconclusive. On the % scale 0 is the no-effect control and ±100 the full control effect; potency means the concentration at half of the fitted maximal effect.

SMILES | DT40 TDP1 no CPT | Gal4-VP16 FLuc | DT40 TDP1 CPT | TDP1 block | RORg inh
COc1ccc(/C=N/NC(=O)c2ccc(COc3cccc4cccnc34)cc2)cc1O | 13µM* | 10% | ? | 5% | 19%
CC(c1ccccc1)N1CCC(CNC(=S)Nc2cccc(Cl)c2)C1 (centres undefined) | ? | ? | ? | 5% | 10µM*
CCCc1nc2ccccc2c(=O)n1/N=C/c1ccc(O)cc1 | ? | -12% | ? | 6% | 25%
CO/N=C(\C(=O)N[C@@H]1C(=O)N2C(C(=O)OCOC(=O)C(C)(C)C)=C(/C=C\c3scnc3C)CS[C@H]12)c1csc(N)n1 | -17% | . | -8% | . | .
Cc1cc(C(=O)NC2CC2)c2ccccc2n1 | 5% | -10% | 10% | 6% | 0%
Cc1c(NC(=O)COC(=O)c2ccccc2Cl)c(=O)n(-c2ccccc2)n1C | 7% | 6% | 15% | 0% | -14%
COc1ccc(S(=O)(=O)Nc2cccc3c2O[C@H](CN(C)CC2CC2)[C@@H](C)CN([C@H](C)CO)C3=O)cc1 | -3% | . | 2% | 1% | .
Cc1ccccc1C(OCCN(C)C)c1ccccc1 (centres undefined) | ? | 1% | 23µM*! | 5% | 19%
CN(C)C(=O)CCc1ccc2c3c([nH]c2c1)[C@]1(CCC2CCCC2)[C@@H](C(=O)N2CCOCC2)C[C@H](CC(=O)NCCC2=CCCCC2)C(=O)N1CC3 | 23µM* | . | 23µM* | 0%[56.1 µM] | .
CCSc1nnc(NC(=O)CN(C)S(=O)(=O)c2ccc(F)cc2)s1 | -20% | 3% | 4% | -2% | 21%
O=C(O)CCn1c(SCc2ccccc2)nc2ccccc21 | 2% | . | ? | -3% | 2%[0.365 µM]
Cc1[nH]c(C)c(S(=O)(=O)N2CCN(c3cccc(Cl)c3)CC2)c1C(=O)N1CCCCC1 | 21µM* | -6% | 21µM* | 7% | 10%
O=C1CCN(Cc2ccc(Br)cc2)CCN1[C@H](CO)Cc1ccccc1 | ? | -3% | 20µM* | . | 20%
CC(C)CCNC(=O)c1onc(CSc2ccc(F)c(F)c2)c1C(=O)NCCC(C)C | ? | -6% | ? | -2% | 7%
O=C(OCC(=O)N1CCOCC1)c1c(Cl)ccc(Cl)c1Cl | 7% | 4% | 0% | -5% | 10%
Nc1ccc2c(C(F)(F)F)cc(C(F)(F)F)nc2n1 | -7% | -3% | 3% | 1% | -16%
O=C(COC(=O)Cc1ccc(F)cc1)NC(=O)NC1CCCC1 | 2% | . | -19% | -1%[56.1 µM] | .
CC(C)(C)[C@@H]1COC(=O)[C@@H](Cc2ccc(F)cc2)CC/C=C\C[C@@H](CC(=O)N(CCO)Cc2ccccc2)C(=O)N1 | ? | . | 23µM* | 1% | .
Cc1ccccc1-c1ccc(=O)n(CC(=O)Nc2ccc(-n3cnnn3)cc2)n1 | 5% | -3% | 8% | . | -2%
Cc1ccc(C(=O)Nc2ccc(C(=O)N/N=C/c3ccccn3)cc2)cc1 | ? | ? | -30% | 5% | ?
COc1ccc(C)cc1NC(=O)CSc1ccc(-c2sc(C)nc2C)nn1 | ? | -2% | 13µM* | 0% | 25%
O=C(Nc1ccc(NC(=O)c2ccco2)c(Cl)c1)c1ccccc1 | 23µM* | 3% | ? | -8% | 24%
Cc1cc(C)n(CC(=O)NNC(=O)COc2ccc(Cl)cc2Cl)n1 | -14% | . | 10% | 0% | .
CCOc1ccc(-c2nnc(SCC(=O)N(CC)c3cccc(C)c3)o2)cc1 | 10µM* | . | 21µM* | 9% | .
N#Cc1ccc(C23CC4(C2)[C@H](CN(Cc2cccnc2)[C@@H]4c2ccccc2)C3c2ccc(C(F)(F)F)cc2)cc1 (some centres undefined) | . | 5% | . | 9% | -2%
SMILES | DT40 TDP1 no CPT | Gal4-VP16 FLuc | DT40 TDP1 CPT | TDP1 block | RORg inh
O=C(Nc1cccc([N+](=O)[O-])c1)c1cc2ccccc2cc1O | 2.6µM* | 4.5µM* | 4.1µM* | 3% | 5µM*
CCOC(=O)N1CCC(NS(=O)(=O)c2ccc(C)c(Cl)c2)CC1 | 6.5µM* | 2% | ? | 4% | 26%
CC1(C(=O)NS(=O)(=O)C2CC2)CCCN(C(=O)c2ccc(C(F)(F)F)cc2)C1 (centres undefined) | 0.65µM* | . | 0.73µM* | . | .
O=C(COC(=O)c1cc(=O)[nH]c2ccccc12)NCc1ccc(F)cc1 | 10% | . | -4% | 0% | .
CCOc1ccc(NC(=S)N2CCC(C(O)(c3ccccc3)c3ccccc3)CC2)cc1 | ? | ? | -19% | 3% | 13µM*
COc1cccc(Nc2nnc(SCC(=O)Nc3sccc3C(N)=O)s2)c1 | 8.2µM* | -17%[10 µM] | 13µM* | . | ?
